From ChEMBL document CHEMBL3988442, “University of Dundee, Small-Polar-MMV Screening Library” (2021)
The whole screen tested about 48,000 compounds, of which about 13,000 (27%) showed an effect of 50% or more. This is one part of the list.

The molecules below were run on Wolbachia pipientis (assay: Anti-Wolbachia Cell-Based Screen). Settings: 5 µM.
Type: functional
Set-up: scale not given: in the data most compounds retested in dose-response had high values

Point of comparison: `O=C(NCC(F)(F)F)C(c1cccnc1)N1CCCC1` (stereo not given), “Percent Effect” value -5.02%. Against it:
- COC1COC2(CCN(C(=O)c3ccccc3F)CC2)C1 (stereo not given) — higher, 91.89%
- O=C(O)C(F)(F)F.O=C(c1ccccc1F)N1CCC2(CC1)CC(N1CCCC1)CO2 (stereo not given) — higher, 116.8%
- Cc1cc(C(=O)NC2(C#N)CCCC2)c(C)n1-c1cccnc1 — lower, -8.526%
- O=C(Cc1cccs1)NCC1Cn2nnc(-c3ccoc3)c2CO1 (stereo not given) — higher, 6.925%
- Fc1ccc(CN2CCC3(CCCN(c4nncs4)C3)C2)cc1.O=C(O)C(F)(F)F (stereo not given) — higher, 5.699%
- COc1ccc(S(=O)(=O)NC(=O)C(C)OC)c(OC)c1 (stereo not given) — higher, 36.91%
- O=C(N[C@@H]1CN(C2CCCC2)C[C@@H]2CCCO[C@@H]21)c1cnccn1.O=C(O)C(F)(F)F — lower, -9.219%
- CN(C(=O)C(c1c(F)cccc1Cl)N(C)C)c1nccs1 (stereo not given) — higher, 2.736%
- COc1ncccc1C(=O)N1CCC2(CC1)CC(OC)CO2.O=C(O)C(F)(F)F (stereo not given) — higher, 101.4%
- COC1COC2(CCN(C(=O)c3cscn3)CC2)C1 (stereo not given) — lower, -7.766%
- COc1ncccc1C(=O)N1C[C@@H]2COC[C@]2(CN(C)C)C1.O=C(O)C(F)(F)F.O=C(O)C(F)(F)F — lower, -15.94%
- O=C1CCCN1C1CCCN(CCn2cc(Cl)cn2)C1 (stereo not given) — higher, 92.68%
- O=C1CCC2(CCCN(CCn3cc(Cl)cn3)C2)CN1C1CCCC1 (stereo not given) — higher, 113%
- COc1coc(CN2CCCC3(CCC(=O)N(C4CC4)C3)C2)cc1=O (stereo not given) — higher, 7.748%
- Cn1cc(CN2C[C@@H](N3CCCC3=O)[C@H]3OCCC[C@H]32)cn1 — higher, 16.86%
- COCCCN1CC2(CCCN(CCn3cc(Cl)cn3)C2)CCC1=O (stereo not given) — higher, 116.7%
- COCCN1CC2(CCCN(c3ncc(Cl)cc3F)C2)CCC1=O (stereo not given) — higher, 2.913%
- Cc1cnn(CC(=O)N2CCC3(CCC(=O)N(C4CCCC4)C3)CC2)c1 — lower, -24.67%
- Nc1ccnc(C(=O)N2CCCC3(CCC(=O)N(C4CCCC4)C3)C2)c1 (stereo not given) — higher, 1.558%
- COCCCN1CC2(CCCN(c3ncc(Cl)cc3F)C2)CCC1=O (stereo not given) — higher, -2.307%
- Cc1ccnn1CCN1CCCC2(CCC(=O)N(C3CCCC3)C2)C1 (stereo not given) — higher, 107.9%
- O=C1CCCN1C1CCCN(CCOc2ccc(F)cc2)C1 (stereo not given) — lower, -5.922%
- O=C1CCC2(CCN(Cc3cc(F)ccc3Cl)CC2)CN1C1CCCC1 — higher, -0.02537%
- Cc1cc(NC(=O)CNCc2csc(-c3cnccn3)n2)ccc1Cl — higher, -4.536%
- CN(c1ncccc1CNS(=O)(=O)N1CCOCC1)C1CCCCC1 — higher, 1.985%
- Cc1ccc(S(=O)(=O)N2CCOCC2C#N)cc1Br (stereo not given) — higher, -3.449%
- Cc1nc[nH]c1CN1C[C@@H]2CC[C@H](C1)N(C(=O)CCc1cnn(C)c1)C2 — lower, -6.684%
- O=C(NCCCn1ccnn1)C1CCCN(C2CCCC2)C1 (stereo not given) — higher, 9.707%
- O=c1c(CN2CCCCC2)coc2ccc(Cl)cc12 — higher, -1.352%
- O=c1c(CN2CCOCC2)coc(O)c1CN1CCOCC1 — higher, 110.9%
- CC(C)C(C)NC(=O)Nc1ccccc1CN1CCOCC1 (stereo not given) — higher, -2.62%
- O=c1c(CN2CCOCC2)coc2ccc(Cl)cc12 — higher, 14.49%
- O=C1OCCN1CCN1CCCN(Cc2ccccc2F)CC1 — higher, 0.37%
- O=c1c(CN2CCCCCC2)coc(O)c1CN1CCOCC1 — higher, 99.75%
- CC(C)NC(=O)Nc1ccccc1CN1CCOCC1 — higher, 8.436%
- Cc1ccc2occ(CN3CCN(c4ncccn4)CC3)c(=O)c2c1 — lower, -23.78%
- O=c1c(CN2CCSCC2)coc(O)c1CN1CCCC1 — higher, 112.9%
- O=c1c(CN2CCCCCC2)coc(O)c1CN1CCCCCC1 — higher, 87.67%
- CCn1ccc2ccc(CN3CCCC3c3nc(C(C)C)no3)cc21 (stereo not given) — lower, -10.44%
- Cc1cccc(CO[C@H]2CO[C@@]3(CCN(S(=O)(=O)N(C)C)C3)C2)n1 — lower, -27.75%
- FC(F)(F)Sc1ccccc1NCc1nc(C2CC2)no1 — higher, 0.6009%
- CC(NCc1cnc(C2CCC2)s1)c1ccc(-n2cncn2)cc1 (stereo not given) — lower, -68.33%
- CC(C)CCCC(C)NC(=O)c1ccc(OCC(N)=O)cc1 (stereo not given) — lower, -8.979%
- Cc1ccc(NC(=O)CC2Cn3ncnc3NC2=O)cc1C (stereo not given) — higher, 101.1%
- O=C(CC1Cn2ncnc2NC1=O)Nc1ccc(F)c(F)c1 (stereo not given) — higher, 110.9%
- Cc1cc(NC(=O)CNCc2csc(-c3ncccn3)n2)ccc1Cl — higher, 12.11%
- CC(NC(=O)Nc1ccc(F)c(F)c1)c1nc[nH]n1 (stereo not given) — lower, -17.28%
- Cc1ccc(NC(=O)c2ccc(CC3CC(=O)NC3=O)cc2)cc1O (stereo not given) — lower, -14.91%
- CCC(=O)Nc1ccc(F)c(S(=O)(=O)NC(C)(C)C)c1 — lower, -7.233%
